In PubChem BioAssay AID720648 (The Scripps Research Institute Molecular Screening Center, 2013):
Among all 370,000 compounds or so, about 3,100 (0.84%) were called active.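 How the source made its calls: active means inhibition above the mean of compounds lying between control limits plus 3 SD, set per campaign (cut at about 8.5% in these data); inactive means the rest.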 What follows is part of a selection rich in actives, with near analogues and random picks from the rest.

Target: Disintegrin and metalloproteinase domain-containing protein 17 (Homo sapiens) (UniProt P78536)
Sequence (P78536 215-824 limits assumed): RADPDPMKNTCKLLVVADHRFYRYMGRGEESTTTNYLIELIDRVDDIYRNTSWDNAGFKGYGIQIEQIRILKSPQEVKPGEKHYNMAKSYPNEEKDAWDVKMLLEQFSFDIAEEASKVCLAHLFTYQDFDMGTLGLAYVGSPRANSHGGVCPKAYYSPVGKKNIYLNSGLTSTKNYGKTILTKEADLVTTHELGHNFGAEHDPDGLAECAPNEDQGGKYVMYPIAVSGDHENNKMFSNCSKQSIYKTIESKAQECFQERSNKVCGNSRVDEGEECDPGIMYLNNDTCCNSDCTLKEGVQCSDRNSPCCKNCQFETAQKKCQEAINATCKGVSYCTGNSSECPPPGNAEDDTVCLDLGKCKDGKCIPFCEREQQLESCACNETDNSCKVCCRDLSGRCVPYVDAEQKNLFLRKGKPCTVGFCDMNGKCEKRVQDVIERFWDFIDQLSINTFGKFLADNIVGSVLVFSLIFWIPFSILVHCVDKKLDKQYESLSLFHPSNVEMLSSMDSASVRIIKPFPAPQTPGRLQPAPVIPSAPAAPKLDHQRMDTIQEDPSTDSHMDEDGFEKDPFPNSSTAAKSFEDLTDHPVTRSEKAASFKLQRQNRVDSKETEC
Assay: inhibition of ADAM17 peptide cleavage – biochemical, QFRET, primary screen (AID 720648);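 further: 0% = DMSO-only wells as the low control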
Details: recombinant ADAM17, EDANS/DABCYL FRET peptide cleavage; at 6.95 µM; hits give high values

inhibition, inactive:
CCOC(=O)C1CCN(C(=O)C(C)(C)NC(=O)Nc2ccccc2Cl)CC1 -3.66%, O=C(Nc1ccc(F)cc1)N1CCCC(c2nc3c(nnn3Cc3ccccc3Cl)c(=O)[nH]2)C1 (stereo not drawn) -4.29%, CC(C)(C)CC(=O)Nc1nc(C(N)Cc2ccc(C(F)(F)F)cc2)cs1 (stereo not drawn) -1.9%, O=C(CSc1nc2ccccc2o1)N/N=C/c1ccccc1C(=O)O -4.58%, Cc1nnc(SCC(=O)NC2CCCC2)s1 -4.16%, COC(=O)C1CN(CC(C)C)CCS(=O)(=O)N1Cc1ccc(C)cc1 (stereo not drawn) -8.74%, C#CCN(C[C@@H]1[C@@H](OC(=O)NC2CC2)[C@@H](OC(=O)NC2CC2)Cn2c(=O)ccc(=O)n21)S(=O)(=O)c1ccc(C)cc1 -1.79%, C=CCC[C@H](Cc1ccc(F)cc1)C(=O)OC[C@H](C)NC(=O)[C@H](CC=C)CC(=O)N(CCO)Cc1ccccc1 0.15%, COCCCNC(=O)/C(C#N)=C/c1c(N2CCCCCC2)nc2ccccn2c1=O -451%, Cc1ccc2[nH]cc(CCNC(=O)C3CCCCC3)c2c1 0.5%, O=C(CN1CCCc2ccccc21)NCc1ccc(F)cc1 1.67%, N#Cc1ccccc1OC[C@@H](O)CN1CCC(C(O)(c2ccccc2)c2ccccc2)CC1 -1.12%, CCOC(=O)[C@]12CCCCC/C=C\1N(Cc1ccc(OC)cc1)C(=O)[C@H]2CC(=O)NCc1ccc(C)o1 -1.43%, O=C(OC12CCCN(C1)/C(=C/c1cccnc1)C2)C1CCCC1 (stereo not drawn) 1.56%, CC[C@@H](CCC(=O)N(c1ccccc1)c1ccccc1)C1CC1 -3.63%, CCC[C@H]1C(=O)CC[C@@]23CCCN2C(=O)CCC[C@@H]13 -0.61%, CCCCOCCCNC(=O)C[C@H]1C[C@@]2(C(=O)OC)C(=C[C@H](COCc3ccccc3)O[C@@H]2C)N(Cc2cccc3ccccc23)C1=O 6.38%, Cc1ccc(C)c(-n2c(SCC(=O)O)nc3sc4c(c3c2=O)CCCC4)c1 0.43%, O=C(CSc1nc2ccccc2n1Cc1ccccc1)NNC(=S)Nc1ccccc1 5.43%, COc1ccc(Cn2cc(COC(=O)N(C)Cc3ccccc3)nn2)cc1 -3.38%, CCN(c1ccc(NC(=O)COC(=O)CCc2nc3ccccc3n2-c2ccccc2)cc1)C(C)C 4.08%, C[C@H](NC(=O)c1nc[nH]c1C(=O)NCC(=O)OC(C)(C)C)C(=O)OCc1ccccc1 0.33%, N[C@@H](Cc1ccccc1)C(=O)N1CCC[C@@H]1C(=O)N1CCC2CCN(S(=O)(=O)c3ccccc3)CC21 (stereo partly drawn) -3.15%, CCN(Cc1ccccc1)S(=O)(=O)c1cc(C(=O)O)ccc1OC 0.35%, C[C@H]1CN(c2ccc(Br)cc2)C(=O)[C@@H]1CC(=O)Nc1ccc(Br)cc1 -0.38%, C=CCC[C@H](Cc1ccc(F)cc1)C(=O)OC[C@@H](Cc1c[nH]c2ccccc12)NC(=O)[C@H](CC=C)CC(=O)N[C@H](CO)Cc1ccccc1 3.73%, Cc1cc(C)n2ncc(C(=O)Nc3ccc4c(c3)OCCO4)c2n1 -3.48%, COc1ccc(-n2c(SCC(=O)NC3CCCC3)nnc2-c2ccncc2)cc1 -3.54%, COc1ccnc(C(=O)N2CCC(Oc3cccnc3)CC2)c1 1.66%, COc1cccc(CNc2ncc(-c3ccccc3)n2C)c1 5.33%, COC(=O)[C@]12C[C@H](CC(=O)N3CCOCC3)C(=O)N(Cc3ccc(Cl)cc3Cl)C1=C[C@H](COCc1ccccc1)O[C@@H]2C 0.56%, COc1ccc(-n2c(COc3ccc(C)cc3)nnc2SCC(=O)Nc2ccc(Oc3ccccc3)cc2)cc1 -2.03%, C[C@@H](NC(=O)c1nc[nH]c1C(=O)N1CCN(C(=O)OC(C)(C)C)CC1)c1ccccc1 -5.12%, COc1ccnc(NC(=S)N2CCN(c3ncc(C(F)(F)F)cc3Cl)CC2)c1 -3.73%, Cc1ccc(-n2c(SCC(=O)Nc3ccc(S(=O)(=O)Nc4nccs4)cc3)nnc2-c2ccncc2)cc1 -0.27%, COC(=O)c1c(C)oc(C)c1S(=O)(=O)NCc1ccc(Cl)cc1 -1.53%, CCn1c(=O)n2n(c1=O)[C@@]1(C=C3CCCC[C@H]32)N=C(NC(=O)c2ccccc2)N(Cc2ccccc2)[C@H]1Cc1ccccc1 5.91%, CCC(c1ccc(NC(=O)OC(C)(C)C)cc1)c1cc(OC)cc(OC)c1 (stereo not drawn) 3.59%, CN[C@H]1C[C@H]2c3cc(N4CCOCC4)ccc3CCN2C[C@H]1[C@H](C)O -6.65%, Cc1c(C(C)c2ccccc2O)[nH]c2ccccc12 (stereo not drawn) 4.61%, COc1ccc(CCNC(=O)C(=O)NCc2ccccc2C)cc1OC -2.04%, CCOC(=O)[C@]12CCCC3=C1N(CCC3)C(=O)[C@@H](CC(=O)N1CCSCC1)C2 0.18%, CCSc1nnc(SCC(=O)NNC(=O)c2ccccc2F)s1 -2.03%, Cc1ccc(-n2c(SCC(=O)Nc3ccc(S(=O)(=O)Nc4nccs4)cc3)nnc2-c2cccnc2)cc1 5.12%, Cc1ccc(S(=O)(=O)N2C[C@]3(O)C[C@@H]4C(=O)N(c5ccccc5)C(=O)[C@@H]4C[C@]3(OC(=O)NC3CC3)C2)cc1 -1.11%, CCOC(=O)c1c(S(=O)(=O)Nc2cccc(Cl)c2)c(C)n(C)c1C -9.22%, O=C(Nc1ccccc1C(=O)NCCCn1ccnc1)c1ccc(Cl)cc1Cl 2.53%, CCCC1CCC2(CCCN2CCOC(=O)NCc2ccccc2)CC1 (stereo not drawn) -6.91%, CC(CCN1CCC(C(O)(c2ccccc2)c2ccccc2)CC1)Oc1ccc(Cl)cc1 (stereo not drawn) 4.85%, COc1ccc(CSc2nnc(-c3cccc(C)c3)n2C)cc1 -0.21%, COc1cc(C2C(C(=O)c3ccco3)=C(O)C(=O)N2c2cc(C)on2)ccc1OCc1ccccc1 (stereo not drawn) -1.07%, COc1ccccc1CC1(C)C(=O)Nc2ccc(OC(F)(F)F)cc21 (stereo not drawn) 6.39%, COc1cccc(NC(=O)C2c3cc(OC)c(OC)cc3C(=O)N(C)C2c2cccnc2)c1 (stereo not drawn) 1.58%, COC(=O)c1cccc(Cn2ccc3ccc(-c4ccc5ccn(C(=O)c6ccccc6C)c5c4)cc32)c1 -5.84%, CC(C)(C)NC(=O)C(c1cccnc1)N(C(=O)c1cnco1)c1ccc(C(C)(C)C)cc1 (stereo not drawn) -6.7%, Cn1nc(C(F)(F)F)c2cc(C(=O)N3CCOCC3)sc21 -1.03%, CC1(C(=O)NCc2ccc3c(c2)OCO3)CCN1C(=O)Cc1cccc2ccccc12 (stereo not drawn) -3.18%, O=C(NCCCc1ccccc1)[C@H](Cc1ccccc1)NC1(C(=O)NCCc2c[nH]c3ccccc23)CCC1 3.66%, CC1(C(=O)NCc2ccc3c(c2)OCO3)CCN1CCc1ccccc1 (stereo not drawn) 4.37%, Cc1cccc([C@@H]2[C@@H]3C(=O)N(Cc4ccccc4)C(=O)[C@@H]3[C@]3(Cc4ccc(Cl)cc4)C(=O)N(c4cccc(Cl)c4)C(=O)N23)c1 1.28%, C=CCN1C(=O)[C@@H](CC(=O)NCCCCc2ccccc2)[C@]2(C(=O)OCC)CCCCC/C=C/12 3.44%, CC(C)CNC(=O)OCc1cn(Cc2ccc(F)cc2)nn1 3.83%, O=C(COC(=O)c1ccccn1)NNC(=O)c1ccc(Br)cc1 0.32%, CCOc1ccc(CCNC(=O)COC(=O)C2CCN(c3ccc(C(F)(F)F)cn3)CC2)cc1OCC -1.24%, COC(=O)CC1CCc2cc(C)cc(C(CC(C)C)NC(=O)[C@H](CC(C)C)NC(=O)OCc3ccccc3)c2O1 (stereo partly drawn) -2.33%, O=C(CSc1nnc(-c2cccs2)n1Cc1ccco1)c1ccc2c(c1)OCO2 1.24%, O=C(CCNS(=O)(=O)c1ccccc1C(F)(F)F)NCc1ccc2c(c1)OCO2 -0.25%, O=C(CN1CCCCCC1)Nc1ccc(S(=O)(=O)N2CCCCC2)cc1 -1.57%

inhibition, active:
Cn1c(=O)c2c(nc(N/N=C/c3cccs3)n2Cc2ccc(Br)cc2)n(C)c1=O 9.47%, O=C(CSc1nc(Nc2ccccc2)nc(N2CCOCC2)n1)Nc1cc(Cl)ccc1O 10.2%, O=C(NCc1ccccc1)C1=C[C@@H](c2ccc(C(F)(F)F)cc2)C[C@@H](OCc2ccc(CO)cc2)O1 10.7%, CC1(C)C=Cc2c(ccc3c2OC[C@@H](c2ccc(O)cc2O)C3)O1 19.4%, O=C1NC(=O)C(c2ccc(Cl)cc2)N1 (stereo not drawn) 35.4%, CN(C)S(=O)(=O)c1cccc(NC(=O)COC(=O)C2(c3ccccc3F)CCCC2)c1 14.4%, CCCn1nc(C(=O)NNC(=O)CSCC(=O)Nc2cc(C)on2)c2ccccc2c1=O 11.3%, COc1ccc(C(N)c2csc(NC(=O)Nc3cccc(C(F)(F)F)c3)n2)cc1 (stereo not drawn) 13.7%, CCC(C)(C)c1ccc(Oc2ccc(NC(=O)COC(=O)C3=COCCO3)cc2)cc1 15.7%, CC(C)(C)OC(=O)CNC(=O)c1[nH]cnc1C(=O)N[C@@H](Cc1ccccc1)C(=O)OCc1ccccc1 11.2%, C[C@@]12C(=O)N(c3cccc(Br)c3)C(=O)N1[C@H](c1ccc(Cl)cc1)[C@@H]1C(=O)N(C3CCCCC3)C(=O)[C@@H]12 13.3%, COc1ccc(-c2ccc(CN3C(CC(C)C)C(=O)N(Cc4cn(CC5CCCCC5)nn4)CCS3(=O)=O)cc2)cc1 (stereo not drawn) 9.87%, O=C(C[C@H]1C(=O)N(c2ccc(F)c(F)c2)C[C@@H]1Cc1ccccc1)Nc1ccccc1 9.24%, FC(F)(F)Oc1ccccc1C(c1nnnn1C1CCCCC1)N1CCN(C/C=C/c2ccccc2)CC1 (stereo not drawn) 9.77%, COc1ccc(CN(C)C(=O)CC(c2ccccc2)c2ccccc2)cc1 11%
